This is part of a sample that, as a whole, favours compounds with a hit. Of some 83,000 tested, about 20% had one in any assay.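 Treatment: one concentration, 48 hours, 96-well format. Scoring: percent growth, with anything below 10 considered active.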 The source made the active and inactive calls.
Key:
Assay in all cases: NCI-60 one-dose screen, 48 h (100 = growth as untreated, 0 = no growth, -100 = all killed)
SR leukemia = conditions: 10 µM unless noted
RPMI-8226 leukemia = conditions: 10 µM unless noted
OVCAR-8 ovarian = conditions: 10 µM unless noted
OVCAR-5 ovarian = conditions: 10 µM unless noted
OVCAR-4 ovarian = conditions: 10 µM unless noted
SK-OV-3 ovarian = conditions: 10 µM unless noted
IGROV1 ovarian = conditions: 10 µM unless noted
OVCAR-3 ovarian = conditions: 10 µM unless noted
NCI/ADR-RES ovarian = conditions: 10 µM unless noted
BT-549 breast = conditions: 10 µM unless noted
MDA-MB-435 melanoma = conditions: 10 µM unless noted
SW-620 colon = conditions: 10 µM unless noted
MCF7 breast = conditions: 10 µM unless noted
HCT-116 colon = conditions: 10 µM unless noted
KM12 colon = conditions: 10 µM unless noted
T-47D breast = conditions: 10 µM unless noted
HCC-2998 colon = conditions: 10 µM

Measured: growth

CS(=O)(=O)N1CCc2c(-c3cnc(N)nc3)nc(N3CCOCC3)nc21
active: SR leukemia 6.13% | OVCAR-8 ovarian 6.31% | OVCAR-5 ovarian 4.76% | OVCAR-4 ovarian -5.74% | SK-OV-3 ovarian -40.6% | IGROV1 ovarian -38.1% | OVCAR-3 ovarian 9.64% | BT-549 breast -7.63% | MDA-MB-435 melanoma 2.21% | MCF7 breast 6.89% | KM12 colon 8.03%
inactive: RPMI-8226 leukemia 18.1% | NCI/ADR-RES ovarian 12.9% | SW-620 colon 24.3% | HCT-116 colon 20.4%

C=CC(=O)N1CCC[C@@H](n2nc(-c3ccc(Oc4ccccc4)cc3)c3c(N)ncnc32)C1
active: SK-OV-3 ovarian -2.8% | IGROV1 ovarian 7.56% | T-47D breast 0.0664%
inactive: SR leukemia 50.3% | RPMI-8226 leukemia 42.1% | OVCAR-8 ovarian 40.1% | OVCAR-5 ovarian 81.7% | OVCAR-4 ovarian 60.6% | OVCAR-3 ovarian 66.3% | NCI/ADR-RES ovarian 46.4% | MDA-MB-435 melanoma 59.6% | SW-620 colon 95.2% | MCF7 breast 52.6% | HCT-116 colon 59.8% | HCC-2998 colon 103%

CCN1CCN(Cc2ccc(Cc3ncc(F)c(-c4cc(F)c5nc(C)n(C(C)C)c5c4)n3)nc2)CC1
active: SR leukemia -12.4% | SW-620 colon -5.5% | HCT-116 colon 5.58%
inactive: RPMI-8226 leukemia 44.8% | OVCAR-8 ovarian 68.3% | OVCAR-5 ovarian 46.5% | OVCAR-4 ovarian 69.5% | SK-OV-3 ovarian 22.4% | IGROV1 ovarian 37.3% | OVCAR-3 ovarian 63.2% | NCI/ADR-RES ovarian 72.3% | BT-549 breast 61% | MDA-MB-435 melanoma 45.9% | MCF7 breast 25.1% | HCC-2998 colon 54.7% | KM12 colon 28%

COc1cc(Nc2ncc(F)c(Nc3ccc4c(n3)NC(=O)C(C)(C)O4)n2)cc(OC)c1OC
active: IGROV1 ovarian -9.34%
inactive: SR leukemia 38.5% | RPMI-8226 leukemia 71.8% | OVCAR-8 ovarian 67.3% | OVCAR-5 ovarian 24.1% | OVCAR-4 ovarian 73.8% | SK-OV-3 ovarian 21.8% | OVCAR-3 ovarian 63.4% | NCI/ADR-RES ovarian 59.1% | BT-549 breast 34.1% | MDA-MB-435 melanoma 51.2% | SW-620 colon 59.5% | MCF7 breast 41.5% | HCT-116 colon 59.3% | HCC-2998 colon 100% | KM12 colon 12.3%

COc1cc(CCc2cc(NC(=O)c3ccc(N4C[C@@H](C)N[C@@H](C)C4)cc3)n[nH]2)cc(OC)c1
inactive: RPMI-8226 leukemia 41.5% | OVCAR-8 ovarian 58.4% | OVCAR-5 ovarian 29.7% | OVCAR-4 ovarian 49.6% | SK-OV-3 ovarian 25.6% | IGROV1 ovarian 16.7% | OVCAR-3 ovarian 78.8% | NCI/ADR-RES ovarian 91.3% | BT-549 breast 43.8% | MDA-MB-435 melanoma 28.4% | SW-620 colon 28.7% | MCF7 breast 19.9% | HCT-116 colon 25.6% | HCC-2998 colon 56.3%
active: SR leukemia -11% | KM12 colon 3.18%

COc1ncc(-c2ccc3nccc(-c4ccnnc4)c3c2)cc1NS(=O)(=O)c1ccc(F)cc1F
active: SR leukemia -16.9% | RPMI-8226 leukemia -35.4% | OVCAR-8 ovarian -17% | OVCAR-5 ovarian 7.97% | OVCAR-4 ovarian -8.87% | SK-OV-3 ovarian -52.1% | IGROV1 ovarian -24.1% | OVCAR-3 ovarian -58% | NCI/ADR-RES ovarian -20% | T-47D breast -25.3% | MDA-MB-435 melanoma -78% | SW-620 colon -30.9% | MCF7 breast 8.48% | HCT-116 colon -48.7% | HCC-2998 colon -78.4% | KM12 colon -60.5%

Cc1cn(-c2cc(NC(=O)c3ccc(C)c(Nc4nccc(-c5cnccn5)n4)c3)cc(C(F)(F)F)c2)cn1
inactive: SR leukemia 21.5% | RPMI-8226 leukemia 54% | OVCAR-8 ovarian 47.1% | OVCAR-5 ovarian 79% | OVCAR-4 ovarian 99.7% | SK-OV-3 ovarian 59.4% | IGROV1 ovarian 85.1% | OVCAR-3 ovarian 103% | NCI/ADR-RES ovarian 63.8% | T-47D breast 66.7% | BT-549 breast 98.8% | MDA-MB-435 melanoma 23.2% | SW-620 colon 75.5% | MCF7 breast 69% | KM12 colon 46.4%

CN1CCC(CNc2ccc3ncc(-c4cccc(OC(F)(F)F)c4)n3n2)CC1
active: SR leukemia -19.4% | RPMI-8226 leukemia -45.3% | OVCAR-8 ovarian 0.791% | OVCAR-5 ovarian -32.8% | OVCAR-4 ovarian -1.72% | SK-OV-3 ovarian -1.52% | IGROV1 ovarian -60.4% | OVCAR-3 ovarian -26.6% | NCI/ADR-RES ovarian -4.75% | T-47D breast -79.5% | MDA-MB-435 melanoma -95.8% | SW-620 colon -61.9% | MCF7 breast -49.5% | HCT-116 colon -75.1% | HCC-2998 colon -84.4% | KM12 colon -1.37%

Nc1nc(N)c2nc(-c3cccc(O)c3)c(-c3cccc(O)c3)nc2n1
inactive: SR leukemia 82% | RPMI-8226 leukemia 83.5% | OVCAR-8 ovarian 77.2% | OVCAR-5 ovarian 78.1% | OVCAR-4 ovarian 93.8% | SK-OV-3 ovarian 52.8% | IGROV1 ovarian 42.1% | OVCAR-3 ovarian 57.4% | NCI/ADR-RES ovarian 89.5% | BT-549 breast 47.8% | MDA-MB-435 melanoma 97.4% | SW-620 colon 90.8% | MCF7 breast 70.1% | HCT-116 colon 77.9% | HCC-2998 colon 94.6% | KM12 colon 90.6%

Source: PubChem BioAssay (NCI)
